Results: PubChem BioAssay (NCATS)
Several values for one entry are separate records, joined by “and”; a condition that tells them apart may be missing. Identical values can stand only once. Inconclusive results are not listed. Activity calls are given as the source filed them. Unless noted, calls come from the whole dose curve; as a rule, active = well fitted curve in either direction with a large enough effect (not every such curve was filed as active); inconclusive = small, poorly fitted or top-dose-only effect, or another doubt; inactive = flat fitted curve, though single readings scatter.

Legend:
[1] = AP1 Signaling Pathway (AID 357); note: % is set by controls: 0 for no effect and ±100 for the full control effect
Method in brief: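 AP-1-bla ME-180 cells with beta-lactamase reporter under AP-1 response element, stimulated with EC50 EGF; compounds titrated, 5 hours at 37 degrees Celsius. CCF4 read at 460/530 nm ratio; positive and negative modulators judged by AC50.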

[2] = biological target: Cytochrome P450 1A2 (Homo sapiens) (UniProt P05177); test: p450-cyp1a2 (AID 410; calls by dose curve; note: potency is the fitted concentration of half-maximal effect;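 for activity change, negative = inhibition: -100% = full effect of reference inhibitor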)
Method in brief: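 20nM CYP1A2, 100uM Luciferin-ME (=Km), 100mM KPO4; cpd 10 min RT; +NADPH regen, 60 min RT; stop/detect 20 min; luminescence. Normalized to furafylline 57 uM = full inhibition.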

[3] = NFAT Signaling Pathway (AID 444); settings: Jurkat NFAT-bla M1, carbachol, beta-lactamase ratio, 5 h;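 note: carbachol stimulus at about its EC50 of 1 µM final; % is set by controls: 0 for no effect and ±100 for the full control effect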
Method in brief: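 Jurkat cells with NFAT-driven β-lactamase reporter and co-expressed M1 receptor, stimulated with carbachol (final 1 uM, ~EC50), compound titration, 5 h at 37 °C. CCF4 loaded 1 h at RT; 460/530 nm ratio gave %activity and AC50.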

[4] = Stat Signaling Pathway (AID 446);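 note: ME-180 cervical cancer cells given 40 pM IL-6 alongside compound; SIE-controlled beta-lactamase reporter measured as 460/530 nm FRET emission ratio; % is set by controls: 0 for no effect and ±100 for the full control effect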
Method in brief: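 Compound effects on IL-6-induced STAT reporter activity were measured in ME-180 cells. After overnight culture, cells were co-treated with 40 pM IL-6 for 5 hrs before beta-lactamase substrate loading at room temperature.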

[5] = biological target: Glucocorticoid receptor (Homo sapiens) (UniProt P04150); test: GR-GFP Redistribution (AID 450;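 active = compounds whose dose series gives a full or clear partial fitted curve of increased nuclear translocation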; note: potency is the fitted concentration of half-maximal effect); settings: U2OS GR-GFP nuclear translocation, laser cytometry, 2 h
[6] = biological target: Glucocorticoid receptor (Homo sapiens) (UniProt P04150); test: GR-EFC Redistribution (AID 451; calls by dose curve; note: potency is the fitted concentration of half-maximal effect); settings: CHO-K1 GR-EFC translocation, beta-gal luminescence, 2 h
Method in brief: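 CHO-K1 cells expressing nuclear EA and GR-ED fragments of b-gal; compounds titrated up to 46 uM final, 2 h at 37 C. GR nuclear translocation read as complemented b-gal luminescence after 1 h RT detection.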

[7] = biological target: Mitogen-activated protein kinase 10 (Mus musculus) (UniProt Q61831); test: JNK3 AlphaScreen Assay (AID 530);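 note: kinase came from lysate of stimulated human HepG2 cells; signal reports phosphorylation of biotinylated GST-cJun 1-79 at Ser73 with 10 µM ATP; % is set by controls: 0 for no effect and ±100 for the full control effect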
Method in brief: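 HepG2 lysate (IL-1b/TNFa pre-activated) + biotin-GST-cJun 1-79 + anti-pSer73 cJun; cpd titration, 15 min RT; ATP 10 uM start; Tris pH 7.6, MgCl2, DTT, vanadate; beads in EDTA buffer; AlphaScreen.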

[8] = biological target: 3',5'-cyclic-AMP phosphodiesterase 4B (Homo sapiens) (UniProt Q07343); test: qHTS Assay for Inhibitors of PDE-IV (AID 607; active = well fitted activation curve with a large enough effect in the main read-out, with a control signal flat, not every such curve was filed as active; note: % of control where 0% means no effect)
Method in brief: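 ACTOne HEK293 cells carry a modified cAMP-gated CNG channel and express endogenous PDE4; plated 1000 cells/well, compounds up to 22.9 uM final. Membrane-potential dye fluorescence (ex 535/em 590) was read; parental cells received 10 uM forskolin + 100 uM RO 20-1724.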

[9] = Cell Viability - BJ (AID 421; calls by dose curve;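 note: potency is the fitted concentration of half-maximal effect; cells exposed to compound for 40 hours at 37 °C before readout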); settings: BJ fibroblast viability, qHTS
Method in brief: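 Luminescent ATP signal (CellTiter-Glo, 20 min at room temperature) served as the read-out of viable BJ cells after 40 hours of compound treatment. Responses were scaled between DMSO and 100 uM tamoxifen, and AC50 values were obtained by Hill modeling.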

[10] = Cell Viability - Jurkat (AID 426;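 active = dose-dependent loss of cell ATP signal giving a full or clear fitted curve, ranked by lower potency value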;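 note: potency is the fitted concentration of half-maximal effect; cells exposed to compound for 40 hours at 37 °C before ATP read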); settings: qHTS
Method in brief: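 Luminescent ATP read-out (CellTiter-Glo, 20 min at room temperature) after 40 hr compound exposure at 37 °C of Jurkat E6-1 cells, 5000/well. Decreased ATP taken as cytotoxicity; AC50 from standard Hill equation.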

[11] = Cell Viability - Hek293 (AID 427;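 active = compounds whose dose-response curve shows a full or clear partial loss of cell viability, called from curve shape rather than a numeric limit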;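 note: potency is the fitted concentration of half-maximal effect; cells exposed to compound for 40 hours at 37 °C before reading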); settings: qHTS
Method in brief: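 Luminescent ATP read-out (CellTiter-Glo, 20 min RT) after 40 hr compound exposure at 37 °C in complete medium. Signal normalized to DMSO (basal) and 100 uM tamoxifen (100% inhibition); concentration-response fitted with the standard Hill equation to give AC50.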

[12] = Cell Viability - HepG2 (AID 433; calls by dose curve;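 note: potency is the fitted concentration of half-maximal effect; potency for ATP loss meaning cytotoxicity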); settings: qHTS
Method in brief: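 Read-out is luciferase-based quantitation of cellular ATP as a measure of viable HepG2 cells after 40 h treatment at 37 °C. Signal decrease is scaled between DMSO-only and 100 uM tamoxifen controls, with AC50 fitted by the Hill equation.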

[13] = Cell Viability - SK-N-SH (AID 435; calls by dose curve; note: potency is the fitted concentration of half-maximal effect); settings: SK-N-SH neuroblastoma cell viability qHTS
Method in brief: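 Luminescent ATP signal served as the viability read-out after 40 hours of compound treatment of human neuroblastoma SK-N-SH cells. Concentration-response data, scaled between DMSO and 100 uM tamoxifen, gave AC50 values by standard Hill modeling.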

[14] = Cell Viability - N2a (AID 540; active = well fitted curve in the direction sought with a large enough effect; an effect the other way counts as inactive or inconclusive;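 note: plate controls were DMSO alone for no effect and tamoxifen control for full effect; nearly all actives have a fitted effect of over 45% in size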)
Method in brief: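 N2a mouse neuroblastoma, 1500 cells/well, 5 hr settle; compound 40 hr, 37 °C; CellTiter-Glo 20 min RT; luminescence; Hill-fit AC50.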

[15] = Cell Viability - HUV-EC-C (AID 542; active = well fitted curve in the direction sought with a large enough effect; an effect the other way counts as inactive or inconclusive; note: % is set by controls: 0 for no effect and ±100 for the full control effect; nearly all actives have a fitted effect of over 35% in size)
Method in brief: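 Luminescent ATP read-out (CellTiter-Glo, 20 min room temperature) after 40 hr compound treatment of HUV-EC-C cells at 37 °C. Concentration-response data fitted with the standard Hill equation to give AC50; tamoxifen and doxorubicin served as positive controls.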

[16] = Cell Viability - H-4-II-E (AID 543; active = well fitted curve in the direction sought with a large enough effect; an effect the other way counts as inactive or inconclusive; note: % is set by controls: 0 for no effect and ±100 for the full control effect; nearly all actives have a fitted effect of over 35% in size)
Method in brief: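 qHTS, rat hepatoma H-4-II-E, 1500 cells/well; 40 hr compound exposure, 37 °C; CellTiter-Glo ATP luminescence after 20 min RT; AC50 by standard Hill fit.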

[17] = Cell Viability - Renal Proximal Tubule (AID 545; active = well fitted curve in the direction sought with a large enough effect; an effect the other way counts as inactive or inconclusive;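 note: 0% = DMSO only and -100% = 100 µM tamoxifen; nearly all actives have a fitted effect of over 40% in size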)
Method in brief: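 Luminescent ATP signal (CellTiter-Glo) served as the viability read-out after 40 hr compound exposure of freshly isolated rat proximal tubule cells at 37 °C. Concentration-dependent ATP loss was fitted with the Hill equation to give AC50.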

[18] = Cell Viability - Mesenchymal (AID 546; active = well fitted curve in the direction sought with a large enough effect; an effect the other way counts as inactive or inconclusive;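 note: cells exposed to compound for 40 hours before reading; 0% = DMSO only and -100% = 100 µM tamoxifen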)
Method in brief: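 Human renal mesenchymal cells (glomerulus-derived), 1000 cells/well, 5 hr 37 °C pre-incubation; compound 40 hr, 37 °C; CellTiter-Glo, 20 min RT; luminescence; AC50 via Hill equation.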

[19] = Cell Viability - NIH 3T3 (AID 541; active = well fitted curve in the direction sought with a large enough effect; an effect the other way counts as inactive or inconclusive;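 note: plate controls were DMSO alone for no effect and tamoxifen positive control for full effect; nearly all actives have a fitted effect of over 25% in size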)
Method in brief: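 qHTS format; 40 hr compound exposure, 37 °C; CellTiter-Glo luminescence (cellular ATP) read-out after 20 min at RT. Decrease in ATP = cytotoxicity; AC50 from standard Hill fit.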

[20] = biological target: Lysosomal acid glucosylceramidase (Homo sapiens) (UniProt P04062); test: Glucocerebrosidase-p2 (AID 348; in the data active = potency below about 10 µM; note: potency is the fitted concentration of half-maximal effect); settings: purified GBA, blue fluorogenic substrate, 40 min
Method in brief: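 Normal human glucocerebrosidase (0.2 nM) with blue fluorogenic substrate (80 uM final) in citrate/phosphate pH 5.9 with 10mM sodium taurocholate, 0.01% tween-20; 40 min RT, NaOH/glycine stop; fluorescence Ex 365/Em 440; AC50 from a titration from 0.6 nM upwards.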

[21] = at 17.2 µM (top of the series) unless noted

3',5'-cyclic-AMP phosphodiesterase 4B (Homo sapiens), sequence (Q07343 whole entry, looked up): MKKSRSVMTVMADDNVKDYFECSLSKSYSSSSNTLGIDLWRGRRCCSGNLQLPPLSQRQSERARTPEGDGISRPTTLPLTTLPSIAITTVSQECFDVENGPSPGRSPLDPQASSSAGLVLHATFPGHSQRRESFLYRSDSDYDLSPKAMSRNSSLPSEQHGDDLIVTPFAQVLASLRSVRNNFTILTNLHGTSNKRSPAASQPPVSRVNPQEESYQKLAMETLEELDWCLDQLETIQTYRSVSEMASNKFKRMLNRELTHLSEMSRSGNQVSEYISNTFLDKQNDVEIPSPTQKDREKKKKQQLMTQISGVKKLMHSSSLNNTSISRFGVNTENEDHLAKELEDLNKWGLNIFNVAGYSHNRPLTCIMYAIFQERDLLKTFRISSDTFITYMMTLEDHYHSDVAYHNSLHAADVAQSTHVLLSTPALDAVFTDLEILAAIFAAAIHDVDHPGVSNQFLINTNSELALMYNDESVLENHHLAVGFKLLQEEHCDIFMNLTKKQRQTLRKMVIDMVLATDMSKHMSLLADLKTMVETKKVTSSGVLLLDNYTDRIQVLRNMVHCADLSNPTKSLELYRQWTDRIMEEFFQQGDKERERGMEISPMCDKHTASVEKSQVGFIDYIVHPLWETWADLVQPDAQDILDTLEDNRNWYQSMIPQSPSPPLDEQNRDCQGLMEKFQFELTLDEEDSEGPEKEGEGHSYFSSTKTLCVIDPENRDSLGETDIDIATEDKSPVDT
Cytochrome P450 1A2 (Homo sapiens), sequence (P05177 whole entry, looked up): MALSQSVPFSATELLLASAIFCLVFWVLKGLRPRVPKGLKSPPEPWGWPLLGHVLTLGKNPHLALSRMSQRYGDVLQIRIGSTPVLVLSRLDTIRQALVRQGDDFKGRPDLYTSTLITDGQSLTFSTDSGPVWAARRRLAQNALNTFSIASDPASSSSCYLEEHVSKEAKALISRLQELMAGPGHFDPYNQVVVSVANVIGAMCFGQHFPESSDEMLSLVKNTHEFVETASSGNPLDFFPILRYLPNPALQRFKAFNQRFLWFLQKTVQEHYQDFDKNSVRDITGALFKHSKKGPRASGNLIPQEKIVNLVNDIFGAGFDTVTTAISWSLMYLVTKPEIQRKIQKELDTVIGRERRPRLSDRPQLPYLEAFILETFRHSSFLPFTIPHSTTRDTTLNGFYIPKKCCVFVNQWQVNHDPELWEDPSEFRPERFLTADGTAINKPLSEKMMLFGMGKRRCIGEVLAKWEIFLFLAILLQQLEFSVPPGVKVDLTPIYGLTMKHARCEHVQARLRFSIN
Glucocorticoid receptor (Homo sapiens), sequence (P04150 whole entry, looked up, the tested form may be a part): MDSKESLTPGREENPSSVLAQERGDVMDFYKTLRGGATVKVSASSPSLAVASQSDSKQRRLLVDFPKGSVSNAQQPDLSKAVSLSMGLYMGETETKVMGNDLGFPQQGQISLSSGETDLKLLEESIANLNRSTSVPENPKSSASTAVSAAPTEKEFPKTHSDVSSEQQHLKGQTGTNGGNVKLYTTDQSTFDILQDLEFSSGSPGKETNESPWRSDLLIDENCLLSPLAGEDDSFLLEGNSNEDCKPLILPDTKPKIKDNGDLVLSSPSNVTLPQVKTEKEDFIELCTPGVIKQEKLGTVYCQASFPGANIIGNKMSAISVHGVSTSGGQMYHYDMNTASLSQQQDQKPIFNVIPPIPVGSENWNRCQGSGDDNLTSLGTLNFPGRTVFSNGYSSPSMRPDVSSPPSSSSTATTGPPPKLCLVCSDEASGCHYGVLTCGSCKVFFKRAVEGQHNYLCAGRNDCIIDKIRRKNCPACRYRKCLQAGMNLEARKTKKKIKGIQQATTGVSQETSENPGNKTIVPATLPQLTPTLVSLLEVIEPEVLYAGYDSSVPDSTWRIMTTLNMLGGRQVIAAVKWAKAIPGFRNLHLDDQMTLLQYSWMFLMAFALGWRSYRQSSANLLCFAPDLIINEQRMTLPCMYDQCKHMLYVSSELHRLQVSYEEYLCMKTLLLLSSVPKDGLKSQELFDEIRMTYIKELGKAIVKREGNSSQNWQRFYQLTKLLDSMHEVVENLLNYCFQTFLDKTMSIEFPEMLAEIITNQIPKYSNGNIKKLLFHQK
Lysosomal acid glucosylceramidase (Homo sapiens), sequence (P04062 whole entry, looked up): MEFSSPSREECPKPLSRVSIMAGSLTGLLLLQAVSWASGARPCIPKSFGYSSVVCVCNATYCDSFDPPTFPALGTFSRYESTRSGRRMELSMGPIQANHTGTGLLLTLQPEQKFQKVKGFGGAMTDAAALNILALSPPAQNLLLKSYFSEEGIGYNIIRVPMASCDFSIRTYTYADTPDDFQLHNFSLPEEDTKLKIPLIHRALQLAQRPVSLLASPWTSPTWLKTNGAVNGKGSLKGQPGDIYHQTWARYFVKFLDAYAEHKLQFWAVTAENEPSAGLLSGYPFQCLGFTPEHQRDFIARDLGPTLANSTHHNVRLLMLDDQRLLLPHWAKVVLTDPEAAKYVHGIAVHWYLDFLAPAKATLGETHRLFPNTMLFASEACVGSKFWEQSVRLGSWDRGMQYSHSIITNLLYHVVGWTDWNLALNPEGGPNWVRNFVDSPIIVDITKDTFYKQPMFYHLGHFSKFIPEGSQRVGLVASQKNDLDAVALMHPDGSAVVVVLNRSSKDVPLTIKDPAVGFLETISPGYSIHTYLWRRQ

CCOC(=O)[C@H](CCc1ccccc1)N[C@@H](C)C(=O)N1CCC[C@H]1C(=O)O
inactive: outcome [1] | Potency [2] | activity change, negative = inhibition [3, 21] 0.851% | outcome [4] | Potency [5] > 20.6 µM | Potency [6] > 20.6 µM | outcome [7] | outcome [8]

Nc1ccc(S(=O)(=O)c2ccc(N)cc2)cc1
inactive: outcome [1] | Potency [9] > 92 µM | Potency [10] > 92 µM | Potency [11] > 92 µM | Potency [12] > 92 µM | Potency [13] > 92 µM | activity change, negative = inhibition [3, 21] -0.066% and 13.8% | outcome [4] | outcome [7] | outcome [14] | outcome [15] | outcome [16] | outcome [17] | outcome [18] | outcome [8]

C[C@@H]1CCC[C@H](C)N1
inactive: outcome [1] | Potency [2] | activity change, negative = inhibition [3, 21] -5.56% | outcome [4] | Potency [5] > 20.6 µM | Potency [6] > 20.6 µM | outcome [7] | outcome [8]

CCc1cccc(CC)c1NC(=O)CN(CC(=O)O)CC(=O)O
inactive: outcome [1] | Potency [2] | activity change, negative = inhibition [3, 21] -2.21% | outcome [4] | Potency [5] > 20.6 µM | Potency [6] > 20.6 µM | outcome [7] | outcome [8]

Cc1c(NC(C)C)c(=O)n(-c2ccccc2)n1C
inactive: outcome [1] | activity change, negative = inhibition [3, 21] -8.51% | outcome [4] | Potency [5] > 20.6 µM | Potency [6] > 20.6 µM | outcome [7] | outcome [8]
active: Potency [2] 0.0398 µM

NC(N)=NS(=O)(=O)c1ccc(N)cc1
inactive: outcome [1] | Potency [2] | activity change, negative = inhibition [3, 21] -6.04% and -19.4% | outcome [4] | Potency [5] > 20.6 µM | Potency [6] > 20.6 µM | outcome [7] | outcome [8]

O=C(O)c1ccccc1C(=O)Nc1ccc(S(=O)(=O)Nc2nccs2)cc1
inactive: outcome [1] | Potency [2] | activity change, negative = inhibition [3, 21] 11.2% | outcome [4] | Potency [5] > 20.6 µM | Potency [6] > 20.6 µM | outcome [7] | outcome [8]

O=C(Cn1ccnc1[N+](=O)[O-])NCCO
inactive: outcome [1] | Potency [2] | activity change, negative = inhibition [3, 21] -5.19% | outcome [4] | outcome [7] | outcome [8]

Cc1cc(C)nc(NS(=O)(=O)c2ccc(N)cc2)n1
inactive: outcome [1] | Potency [2] | Potency [9] > 92 µM | Potency [10] > 92 µM | Potency [11] > 92 µM | Potency [12] > 92 µM | Potency [13] > 92 µM | activity change, negative = inhibition [3, 21] -2.6% | outcome [4] | Potency [5] > 20.6 µM | Potency [6] > 20.6 µM | outcome [7] | outcome [14] | outcome [19] | outcome [15] | outcome [16] | outcome [17] | outcome [18] | outcome [8]

CN1CCCN=C1COC(=O)C(O)(c1ccccc1)C1CCCCC1 (stereo unspecified)
inactive: outcome [1] | outcome [4] | Potency [5] > 20.6 µM
active: activity change, negative = inhibition [3, 21] -84.1%

Cc1ncc(CO)c(CN)c1O
inactive: Potency [20] > 11.4 µM | outcome [1] | activity change, negative = inhibition [3, 21] -0.448% [at 7.69 µM] | outcome [4] | outcome [7] | outcome [8]

NS(=O)(=O)c1ccc(C(=O)O)cc1
inactive: Potency [20] > 11.4 µM | outcome [1] | Potency [2] | activity change, negative = inhibition ([3]; at 7.69 µM (top of the series)) 7.39% | activity change, negative = inhibition ([3]; at 17.2 µM (top of the series)) 8.44% | outcome [4] | Potency [5] > 46 µM and > 20.6 µM | Potency [6] > 9.22 µM | outcome [7] | outcome [8]

CC(=O)SC[C@@H](Cc1ccccc1)C(=O)NCC(=O)OCc1ccccc1
inactive: outcome [1] | activity change, negative = inhibition [3, 21] -12% | outcome [4] | Potency [5] > 20.6 µM | Potency [6] > 20.6 µM | outcome [7] | outcome [8]
active: Potency [2] 2.51 µM

Cc1cc(NC(=O)C2=C(O)c3ccccc3S(=O)(=O)N2C)no1
inactive: outcome [1] | Potency [2] | activity change, negative = inhibition [3, 21] -5.7% and 4.09% | outcome [4] | Potency [5] > 20.6 µM | Potency [6] > 20.6 µM | outcome [7] | outcome [8]

CCN(CC)CCc1nc(-c2ccccc2)no1
inactive: outcome [1] | outcome [4] | Potency [5] > 20.6 µM | Potency [6] > 20.6 µM | outcome [7] | outcome [8]
active: Potency [2] 5.01 µM

CC(=O)N[C@@H](CC(C)C)C(=O)O
inactive: outcome [1] | activity change, negative = inhibition [3, 21] 1.74% | outcome [4] | outcome [7] | outcome [8]

COc1ccc(O)cc1
inactive: Potency [9] > 92 µM | Potency [10] > 92 µM | Potency [11] > 92 µM | Potency [12] > 92 µM | Potency [13] > 92 µM | outcome [7] | outcome [15] | outcome [16] | outcome [17] | outcome [18]
